An excerpt weighted towards active compounds, which were near 3.5% of everything screened.
Tau ThT inhib: tau fibrillization inhibition (ThT binding); P10636; recombinant tau K18 P301L, heparin-induced fibrillization, ThT fluorescence; Potency, µM (top dose mostly 57.4 µM), hits mostly inhibitors; 2.1% of 270,000 active; also: nearly all actives have a fitted effect of over 55% in size
Target sequence (P10636 561-689 P618L limits assumed): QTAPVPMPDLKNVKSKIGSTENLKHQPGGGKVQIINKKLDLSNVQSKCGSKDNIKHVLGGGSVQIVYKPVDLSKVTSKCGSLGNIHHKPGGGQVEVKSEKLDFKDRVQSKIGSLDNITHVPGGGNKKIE
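ThT emission at 510 nm, taken 1 hr after adding 30 uM dye, quantifies aggregates formed when 20 uM heparin acts on human tau K18 P301L for 6 hr at 37 C.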
Tau fluor cs: counter-screen for tau fibril formation inhibitors | Potency, µM (highest dose often 57.7 µM) | 0.93% of 280,000 active | tau K18 P301L (four-repeat tau fragment) Alexa594 fluorescence, heparin fibrillization; also: nearly all actives have a fitted effect of over 55% in size
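Human K18 P301L tau (15 uM unlabeled plus 0.24 uM Alexa 594-labeled, final) in 100 mM sodium acetate pH 7 was mixed with compound and 20 uM heparin and incubated 6 hr at 37 C.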
KDM4E inh: blocks human JMJD2E demethylase activity. B2RXH2. AID 2147. JMJD2E catalytic domain, FDH-coupled NADH fluorescence (FDH is formaldehyde dehydrogenase). 1.6% of 230,000 active. Potency, µM (highest dose often 57.1 µM), usual class: inhibitors; active = well fitted inhibition curve with a large enough effect, not every such curve was filed as active; inconclusive = small, poorly fitted or top-dose-only effect, or another doubt; inactive = no such curve, though single readings can be large or run the other way; also: nearly all actives have a fitted effect of over 50% in size
Tau fibril FP: tau fibrillization inhibition (FP); K18 P301L tau heparin fibrillization, Alexa594 FP, 6 h; Potency, µM (series often up to 57.7 µM), usual class: inhibitors; 0.39% of 280,000 active; P10636; AID 1468; also: nearly all actives have a fitted effect of over 55% in size
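Human tau K18 […] P301L fragment, 15 uM unlabeled plus 0.24 uM Alexa 594-labeled tau (final), with compound and 20 uM heparin in 100 mM sodium acetate pH 7; 6 hr at 37 C, then Alexa 594 FP read.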
TRb SRC2 PPI: disrupts binding of human TR beta to SRC2 | AID 1469 | TRbeta-SRC2 peptide binding, fluorescence polarization; receptor liganded with 1 µM T3 | 0.065% of 280,000 active | Potency, µM (doses to about 106 µM), hits mostly inhibitors | P10828; also: nearly all actives have a fitted effect of over 50% in size
Target sequence (P10828 whole entry, looked up): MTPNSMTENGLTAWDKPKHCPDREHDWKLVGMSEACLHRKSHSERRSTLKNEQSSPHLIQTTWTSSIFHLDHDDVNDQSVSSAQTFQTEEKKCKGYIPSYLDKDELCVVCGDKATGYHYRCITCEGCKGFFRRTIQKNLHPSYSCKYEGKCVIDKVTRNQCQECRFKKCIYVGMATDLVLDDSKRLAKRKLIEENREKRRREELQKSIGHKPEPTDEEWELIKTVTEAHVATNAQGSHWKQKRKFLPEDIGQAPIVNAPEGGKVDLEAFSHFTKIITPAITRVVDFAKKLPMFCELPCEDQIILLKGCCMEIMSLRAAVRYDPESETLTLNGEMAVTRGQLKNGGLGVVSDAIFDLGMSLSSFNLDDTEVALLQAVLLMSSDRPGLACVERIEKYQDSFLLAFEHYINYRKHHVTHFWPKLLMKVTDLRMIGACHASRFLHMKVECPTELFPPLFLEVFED
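Read-out is fluorescence polarization (555 nm excitation, 632 nm emission) of a Texas Red SRC2 coactivator peptide; loss of signal reflects blocked binding to human TRb ligand-binding domain in the presence of 1 uM T3.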
TexasRed fluor: alters Texas Red total fluorescence, flagging assay interference; TRb/SRC2 Texas Red total fluorescence interference; Potency, µM (titrated, usually from 106 µM); 0.29% of 280,000 active; active = well fitted curve in either direction with a large enough effect; inconclusive = small, poorly fitted or top-dose-only effect
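Human TRb ligand-binding domain at 0.6 uM with 20 nM Texas Red SRC2 peptide in Tris buffer containing 1 uM T3 and 5% DMSO, incubated with compound 5 h at ambient temperature. Total fluorescence (555/632 nm) calculated as parallel + 2 × perpendicular.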
A number is an active result; i = inactive; ? = inconclusive; nt = not tested or not shown; ! = a repeat was not active; [ ] = remark or other dose. Unless noted, calls follow the shape of the dose curve; as a rule, active = well fitted curve in the direction sought with a large enough effect; inconclusive = small, poorly fitted or top-dose-only effect, or another doubt; inactive = no such curve, though single readings can be large; an effect the other way counts as inactive or inconclusive.

SMILES	Tau ThT inhib	Tau fluor cs	KDM4E inh	Tau fibril FP	TRb SRC2 PPI	TexasRed fluor
COc1cc(/C=N/N2C(=O)C3C4c5ccccc5C(c5ccccc54)C3C2=O)ccc1O (stereo unspecified)	i	i	i	i	i	0.89µM[quencher]
COC(=O)c1sccc1S(=O)(=O)Nc1ccc(N2CCCCC2)cc1	nt	?	i	i	i	i
COc1ccc2c(c1)c(C1=C(c3c[nH]c4ccccc34)C(=O)NC1=O)cn2CCCN(C)C	nt	nt	nt	nt	i	i
Cc1ccc(N=Cc2cc(Br)cc(Cl)c2O)cc1	18µM	i	i	?	i	i
Cc1ccc(-c2cc3ncc(C(=O)c4cc([N+](=O)[O-])ccc4O)cn3n2)cc1	10µM	i	nt	i	i	i
N#C/C(=C1/C(=O)Nc2ccc(Br)cc21)c1ccccn1	28µM	i	i	?	i	i
C/C(=N\NC(=O)c1ccc(O)cc1)c1ccc2c(c1)Nc1ccccc1S2	4.5µM	11µM[quencher]	i	i	i	i
CCOC(=O)C1=C(N)OC2=C(C(=O)CC(C)(C)C2)C1c1ccccc1OC (stereo unspecified)	i	i	i	i	i	i
COc1ccc(-c2n[nH]c(C)c2-c2ccc(Cl)cc2)c(O)c1	?	20µM[quencher]	?	i	i	i
COc1ccc(C(=O)Nc2ccc(NC(=O)c3cccs3)cc2)cc1Cl	?	i	?	i	i	?
Cc1ccc(-c2nc(SCC(=O)c3c(N)n(C)c(=O)n(C)c3=O)n[nH]2)cc1	i	i	i	i	i	i
Nc1[nH]n(-c2ccccc2)c(=O)c1N=Nc1ccc2c(c1)OCCO2	6.3µM	11µM[quencher]	i	i	i	i
CCOC(=O)c1c(-c2cccs2)csc1NC(C)=O	i	i	i	i	i	i
O=C(O)/C=C\C(=O)Nc1ccc(N2CCN(c3cccc(Cl)c3)CC2)cc1	?	i	i	i	i	i
Oc1cc(O)c2c(c1)O[C@H](c1ccc(O)c(O)c1)[C@@H](O)C2	i	?	25µM	i	i	i
Cc1ccc(NC(=O)CN2C(=O)S/C(=C/c3ccc(-c4cccc(C(=O)O)c4)o3)C2=O)cc1	i	i	i	i	i	i
CC[C@H](C)[C@H](NC(=O)[C@@H]1CCCN1C(=O)[C@H](C)NC(=O)[C@H](CC(N)=O)NC(=O)[C@@H]1CCCN1C(=O)[C@@H]1CCCN1C(=O)[C@H](CCCN=C(N)N)NC(=O)[C@H](Cc1ccc(O)cc1)NC(=O)[C@H](C)NC(=O)[C@@H]1CCCN1C(=O)[C@@H]1CCCN1C(=O)[C@@H](N)[C@@H](C)O)C(=O)N[C@@H](CC(C)C)C(=O)O	nt	nt	nt	nt	i	?
CN(C)c1cc(Cl)c2nonc2c1N	25.1µM	?	i	?	?	i
Cc1nc2sccn2c1-c1nc(-c2cc3ccccc3o2)cs1	?	i	i	i	i	i
O=C(Nc1ccc(N2CCCCC2)cc1)c1ccc2ccccc2n1	13µM	?	i	i	i	i
O=c1ccc(NS(=O)(=O)c2ccccc2Cl)cn1Cc1ccc(Cl)c(Cl)c1	i	i	i	i	i	i
COC(=O)c1cccc(-c2ccc(C(c3c(C)[nH][nH]c3=O)c3c(C)[nH][nH]c3=O)o2)c1	7.9µM	i	i	?	i	i
Cc1cc(NS(=O)(=O)c2ccc(Nc3nc(-c4sc(N)nc4C)cs3)cc2)no1	20µM	?	i	?	i	i
CC(=O)N1CCN(c2ccc(NC(=O)/C=C/c3ccccc3)cc2)CC1	2.5µM	i	i	i	i	i
CCn1c(=O)c(=O)[nH]c2cc(C(=O)NC3CCCc4ccccc43)ccc21 (stereo unspecified)	i	i	?	i	i	39.8µM[fluorescent]
SMILES	Tau ThT inhib	Tau fluor cs	KDM4E inh	Tau fibril FP	TRb SRC2 PPI	TexasRed fluor
COc1cccc(/C=C/C(=O)OCC(=O)Nc2ccc(Cl)c(S(=O)(=O)N(C)C)c2)c1OC	i	?	?	?	i	i
O=C1CC(c2ccco2)CC(O)=C1C=NCC1CCNCC1 (stereo unspecified)	?	i	10µM	i	i	i
O=C(CC1SC(=Nc2ccccc2)N(CCc2ccccn2)C1=O)Nc1ccc(F)cc1 (stereo unspecified)	i	i	i	i	i	i
CCOC(=O)C(NC(=O)CC)(Nc1ccccc1)C(F)(F)F (stereo unspecified)	?	i	i	i	i	i
COc1ccc2cc3c(N)nn(C(=O)Cc4c[nH]c5ccccc45)c3nc2c1	nt	20µM[quencher]	i	i	i	i
O=C(Nc1ccc2c(c1)OCCO2)C(=S)NCc1ccccc1	?	?	i	?	i	i
O=c1c2c3c(sc2nc(NCCO)n1CCc1ccccc1)CCCCC3	?	14µM[quencher]	i	?	i	i
COc1cc([N+](=O)[O-])cc(/C=N/NC(=O)c2ccc(NC(=O)c3ccc(C)cc3)cc2)c1O	2µM	?	i	i	i	i
CCCN1C2=C(C(=O)CC(C)(C)C2)C(c2ccc(F)cc2)C2=C1c1ccccc1C2=O (stereo unspecified)	?	?	i	i	i	i
CC1=NOC(=O)/C1=C/c1ccc(O)cc1	i	i	28µM	i	i	i
Cc1nc2ccc([N+](=O)[O-])cc2nc1C	i	i	i	i	i	i
O=C(N/N=C/C=C/c1ccc([N+](=O)[O-])cc1)C1COc2ccccc2O1 (stereo unspecified)	4.5µM	16µM[quencher]	i	i	i	i
CN(C(=O)c1ccc2c(c1)SC1=NS(=O)(=O)CCN12)C(c1ccccc1)c1ccccc1	i	i	i	i	i	i
CCc1ccc(C2C(C#N)=C(N)SC(N)=C2C#N)cc1	?	i	?	i	i	i
CCOc1cccc(NC(=O)C2CC(=O)N(C)C2)c1 (stereo unspecified)	i	i	i	i	i	i
O=C(/C=C/c1ccccc1Cl)NCc1ccco1	i	i	i	i	i	i
Cc1cccc(Nc2nc3ccccc3n3c(N)nnc23)c1	i	i	nt	?	i	i
CCCCC1=CC2=C(c3ccco3)C(=O)C(C)(OC(=O)c3ccc(OC)cc3)C(=O)C2=CN1CC1CC1 (stereo unspecified)	16µM!	?	?	i[11.6 µM]	i[11.2 µM]	i[11.2 µM]
CCCC(=Nc1ccccc1)C1=C(O)C(C(=O)OC)C(C)(C)CC1=O (stereo unspecified)	i	i	i	i	i	i
CC(C)CC(=O)NC(c1cccs1)c1ccc2cccnc2c1O (stereo unspecified)	i	i[2.34 µM]	i	i[2.34 µM]	i	i
CCC(=O)N(CC)C1=C(O)c2ccccc2C(=O)C1=O	16µM	?	i	?	i	i
CC(=O)c1cccc(NC(=O)NCCS(C)=O)c1 (stereo unspecified)	i	i	i	?	i	i
CCCn1c(-c2cccc([N+](=O)[O-])c2)nc2c1c(=O)[nH]c(=O)n2Cc1ccccc1	?	i	i	i	i	i
CC(=O)Nc1ccccc1O	i	i	i	i	i	i
Cc1ccnc(Nc2nc(-c3c(C)nc4sccn34)cs2)c1	7.9µM	14µM[quencher]	?	i	i	i
O=C(/C=C/c1ccc2c(c1)OCO2)c1cccs1	?	i	22µM	i	i	i

Assay outcomes: PubChem, National Center for Advancing Translational Sciences (NCATS)
